Compound activity from PubChem BioAssay.
TDP1 cell CPT: qHTS for Inhibitors of human tyrosyl-DNA phosphodiesterase 1 (TDP1): qHTS in cells in presence of CPT. chicken DT40 Tdp1-/-;hTDP1 cells + 20 nM CPT, ATP luminescence, 48 h. Potency, µM (titrated, usually from 46.2 µM), inactives show at the top dose activity change, negative = growth inhibition, hits mostly inhibitors. 420,000 compounds, 12% hits; note: nearly all actives have a fitted effect of over 55% in size
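Cell growth measured by CellTiter-Glo luminescence after a minimum 48 h, 37 C compound exposure with 20 nM CPT in Tdp1-knockout DT40 cells stably expressing hTDP1, seeded 400/well; qHTS titration format.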
VDR inh: Inhibitors of the vitamin D receptor (VDR): qHTS. Vitamin D3 receptor (Homo sapiens), P11473. VDR-SRC2-3 peptide fluorescence polarization, 2 h. Potency, µM, without a hit: max response, negative = inhibition, most hits filed as inhibitors. 400,000 compounds, 0.93% hits. AID 504847, 2011
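FP read-out; VDR + SRC2-3 coactivator peptide; 23 nl compound by pintool; 2 h RT incubation; reagents held at 4 deg C, protected from light.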
DT40 TDP1 no CPT: qHTS for Inhibitors of human tyrosyl-DNA phosphodiesterase 1 (TDP1): qHTS in cells in absence of CPT; DT40 Tdp1-/- hTDP1 cells, no CPT, ATP luminescence, 48 h; Potency, µM (titrated, usually from 46.2 µM), without a hit: at the highest dose activity change, negative = growth inhibition, hits mostly inhibitors; 420,000 compounds, 15% hits; AID 686978, 2013; note: nearly all actives have a fitted effect of over 55% in size
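A cellular qHTS used chicken DT40 cells lacking endogenous Tdp1 but carrying stably transfected human TDP1. Compounds were applied without camptothecin, and cell growth kinetics were judged by ATP-dependent luminescence after ≥48 hr.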
PLK1 PBD inh: qHTS for Inhibitors of PLK1-PDB (polo-like kinase 1 - polo-box domain): Primary Screen | Potency, µM, for inactives: max response, negative = inhibition, hits mostly inhibitors | 360,000 compounds, 2.8% hits | Plk1 PBD binding of FITC phosphopeptide, fluorescence polarization | Serine/threonine-protein kinase PLK1 (Homo sapiens), P53350; note: series mostly up to about 57 µM; nearly all actives have a fitted effect of over 65% in size
TDP1 inh: qHTS Assay for Inhibitors of Tyrosyl-DNA Phosphodiesterase (TDP1); Tyrosyl-DNA phosphodiesterase 1 (Homo sapiens), Q9NUW8; recombinant TDP1, AlphaScreen DNA substrate cleavage; Potency, µM (titrated, usually from 130 µM), without a hit: at the highest dose activity change, negative = inhibition, actives largely listed as inhibitors; 350,000 compounds, 0.28% hits; AID 485290, 2010; note: nearly all actives have a fitted effect of over 40% in size
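Steps: enzyme plus compound, 15 min RT; add biotin/phosphotyrosine-FITC oligonucleotide (15 nM final), react 5 min; add donor/acceptor beads (10 ug/ml final), 10 min; read AlphaScreen. Tdp1 at 1 nM final.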
KAT2A inh: qHTS Assay for Inhibitors of GCN5L2; GCN5L2 HAT assay, ThioGlo1 CoA-SH fluorescence; Potency, µM (titrated, usually from 58.9 µM), for inactives: at the top dose activity change, negative = inhibition, hits mostly inhibitors; 390,000 compounds, 0.21% hits
Target sequence (Q92830 whole entry, looked up): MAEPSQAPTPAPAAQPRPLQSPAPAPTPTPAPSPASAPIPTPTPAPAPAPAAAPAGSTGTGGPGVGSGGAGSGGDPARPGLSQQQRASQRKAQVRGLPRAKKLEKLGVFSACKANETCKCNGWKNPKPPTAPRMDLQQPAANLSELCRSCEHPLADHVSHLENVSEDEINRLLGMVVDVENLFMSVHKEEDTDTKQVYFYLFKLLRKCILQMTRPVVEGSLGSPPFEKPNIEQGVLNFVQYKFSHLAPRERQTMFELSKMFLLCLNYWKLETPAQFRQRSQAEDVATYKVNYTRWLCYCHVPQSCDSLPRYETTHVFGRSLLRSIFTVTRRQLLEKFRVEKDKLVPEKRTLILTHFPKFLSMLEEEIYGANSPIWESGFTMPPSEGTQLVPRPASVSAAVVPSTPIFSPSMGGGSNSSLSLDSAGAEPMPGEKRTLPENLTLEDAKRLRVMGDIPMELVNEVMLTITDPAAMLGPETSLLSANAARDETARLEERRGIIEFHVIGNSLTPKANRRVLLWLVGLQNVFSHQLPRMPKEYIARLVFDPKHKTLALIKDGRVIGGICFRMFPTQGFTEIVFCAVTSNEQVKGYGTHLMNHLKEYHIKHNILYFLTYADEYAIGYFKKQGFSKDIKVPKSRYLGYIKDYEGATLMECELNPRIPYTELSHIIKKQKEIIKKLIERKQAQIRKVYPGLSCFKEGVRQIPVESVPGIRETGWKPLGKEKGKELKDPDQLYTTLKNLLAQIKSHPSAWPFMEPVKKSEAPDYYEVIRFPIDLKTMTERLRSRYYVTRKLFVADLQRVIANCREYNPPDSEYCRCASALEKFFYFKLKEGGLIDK
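Fluorescence readout, Ex340nm/Em540nm: ThioGlo1 (50uM final) reacts with free CoA thiol released as 20nM GCN5L2 acetylates H3(1-25) peptide (75uM) using acetyl-CoA (70uM). Compound and enzyme sat 15 min beforehand; 20 min room-temperature reaction.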
* = called active by the depositor. Most compounds without a hit are left out; they make up all but 18% or so of the library. Calls come from the whole dose curve; as a rule, active = well fitted curve in the direction sought with a large enough effect; inconclusive = small, poorly fitted or top-dose-only effect, or another doubt; inactive = no such curve, though single readings can be large; an effect the other way counts as inactive or inconclusive. % is set by controls: 0 for no effect and ±100 for the full control effect; potency is the fitted concentration of half-maximal effect.

Cc1c(C(=O)Nc2ccc(F)cc2F)oc2ccc3c(c12)C(=O)CC(C)(C)O3 was read as TDP1 cell CPT -28%, VDR inh 0%, DT40 TDP1 no CPT -10%, TDP1 inh -3% and KAT2A inh -3%.
Cc1ccc(CN2C(=O)CN(C3CCCCCC3)C(=O)C2c2ccc(F)cc2)cc1 (stereo unspecified) was read as TDP1 cell CPT 18µM*, VDR inh 4%, DT40 TDP1 no CPT 16µM*, TDP1 inh 5% and KAT2A inh -6%.
For Cc1cc(/C=N/Nc2nc(N3CCOCC3)nc(N3CCOCC3)n2)c(C)n1-c1ccccc1 the results were TDP1 cell CPT -26%, VDR inh 23%, DT40 TDP1 no CPT inconclusive, PLK1 PBD inh -6%, TDP1 inh 7% and KAT2A inh -13%.
For C[C@@H]1CN([C@H](C)CO)C(=O)c2cccc(NC(=O)Nc3ccc(F)cc3)c2O[C@H]1CN(C)C(=O)Nc1ccc(C(F)(F)F)cc1 the results were TDP1 cell CPT inconclusive, VDR inh -6%, DT40 TDP1 no CPT inconclusive, PLK1 PBD inh 1%, TDP1 inh 1% and KAT2A inh -9%.
For O=C(/C=C/c1ccc(S(=O)(=O)N2CCOCC2)cc1)NCc1ccc(Cl)cc1 the results were TDP1 cell CPT inconclusive, VDR inh -16%, DT40 TDP1 no CPT 18µM*, PLK1 PBD inh -3%, TDP1 inh 4% and KAT2A inh -7%.
`Cc1ccc(N/N=C(\C#N)C(=N)N2CCCCCC2)cc1` gave TDP1 cell CPT -29%, VDR inh -14%, DT40 TDP1 no CPT -30%, PLK1 PBD inh -5%, TDP1 inh 8% and KAT2A inh -4%.
For COc1ccccc1CNC(=O)C1CCC(CNS(=O)(=O)c2ccc(C)cc2)CC1 (stereo unspecified) the results were TDP1 cell CPT -1%, VDR inh -4%, DT40 TDP1 no CPT inconclusive, PLK1 PBD inh -9% and KAT2A inh -24%.
COc1ccc(CNC(=O)c2ccc(-c3nc(CSc4ccc(C)cc4)c(C)o3)cc2)c(OC)c1 was read as TDP1 cell CPT 8.2µM*, VDR inh 14%, DT40 TDP1 no CPT inconclusive, TDP1 inh 3% and KAT2A inh -3%.
Cc1ccc(Cc2c(-c3ccc(Br)cc3)nc3cc(C)ccn23)cc1 was read as TDP1 cell CPT 23µM*, DT40 TDP1 no CPT 21µM* and PLK1 PBD inh 0%.
`COc1ccc(C(=O)Nc2ccnn2C2CCN(C(=O)c3cnsn3)CC2)cc1` gave TDP1 cell CPT -16%, VDR inh -8%, DT40 TDP1 no CPT -4%, PLK1 PBD inh -1%, TDP1 inh 2% and KAT2A inh -4%.
For O=C(CCCOc1ccc(Br)cc1)Nc1ccc(S(=O)(=O)N2CCOCC2)cc1 the results were TDP1 cell CPT inconclusive, VDR inh 3%, DT40 TDP1 no CPT 16µM*, PLK1 PBD inh 0% and KAT2A inh -12%.
For Cc1ccc2nc(SCC(=O)N3CCC(Cc4ccccc4)CC3)nc(=O)n2c1 the results were TDP1 cell CPT inconclusive, VDR inh 7%, DT40 TDP1 no CPT inconclusive, PLK1 PBD inh -5%, TDP1 inh 13% and KAT2A inh -10%.
`COc1ccc(S(=O)(=O)n2c(CCN3CCOCC3)nc3ccccc32)cc1` gave TDP1 cell CPT -28%, VDR inh -3%, DT40 TDP1 no CPT 21µM*, PLK1 PBD inh -8%, TDP1 inh 11% and KAT2A inh -8%.
Screening CC(O)(CC(=O)CC(=O)c1ccccc1)c1ccccc1 (stereo unspecified) returned TDP1 cell CPT inconclusive, VDR inh 3%, DT40 TDP1 no CPT inconclusive and PLK1 PBD inh -7%.
Screening O=C(Cn1c(=O)n(-c2cccc(Cl)c2)c(=O)c2sc3ccccc3c21)NC1CCCCC1 returned TDP1 cell CPT 23µM*, VDR inh 14%, DT40 TDP1 no CPT inconclusive, TDP1 inh 1% and KAT2A inh 0%.
`COC(=O)N1CCC[C@@]2(CCN(Cc3nccs3)C2)C1` gave TDP1 cell CPT 13%, VDR inh -3%, DT40 TDP1 no CPT 2% and KAT2A inh 11%.
Screening O=C(C1CN(C(=O)c2cc3ccccc3o2)c2ccccc2O1)N1CCCCC1 (stereo unspecified) returned TDP1 cell CPT inconclusive, DT40 TDP1 no CPT inconclusive and PLK1 PBD inh -6%.
For N=C1Sc2ccccc2C2=NCCCN12 the results were TDP1 inh 18%.
For O=C1[C@H]2[C@@H](c3ccccc3)N[C@]3(CCCN(Cc4ccc(Cl)cc4)C3=O)[C@H]2C(=O)N1Cc1ccccc1 the results were TDP1 cell CPT 23µM*, DT40 TDP1 no CPT 8.2µM* and PLK1 PBD inh -1%.
Screening O=C1c2cccnc2C(=O)N1c1nc(-c2ccccc2)cs1 returned TDP1 cell CPT -21% and DT40 TDP1 no CPT -29%.
`COc1ccc(S(=O)(=O)N(C(=O)c2ccncc2)c2ccc3oc4c(c3c2)CCCC4)cc1` gave TDP1 cell CPT 18µM*, VDR inh -4%, DT40 TDP1 no CPT 21µM*, PLK1 PBD inh 2%, TDP1 inh 5% and KAT2A inh -11%.
Screening CC(C)CCN(C(=S)Nc1cccc(F)c1)C1CCN(C(C)C)CC1 returned TDP1 cell CPT 10%, VDR inh -8%, DT40 TDP1 no CPT 7%, PLK1 PBD inh -5%, TDP1 inh -1% and KAT2A inh -4%.
For Cc1cc(C(=O)CCC(=O)NCc2ccccc2F)c(C)s1 the results were TDP1 cell CPT -1%, VDR inh 17%, DT40 TDP1 no CPT -3%, PLK1 PBD inh -5%, TDP1 inh 3% and KAT2A inh -6%.
Screening O=C(CSc1nc2ccsc2c(=O)n1Cc1ccccc1Cl)NCc1ccc(F)cc1 returned TDP1 cell CPT 16µM*, VDR inh -15%, DT40 TDP1 no CPT 21µM*, TDP1 inh 0% and KAT2A inh -7%.
`CC1=C/C(=N\NC(=S)Nc2cccnc2)CC(C)(C)C1` gave TDP1 cell CPT 1.3µM*, VDR inh -9%, DT40 TDP1 no CPT 2.1µM*, PLK1 PBD inh -18%, TDP1 inh 8% and KAT2A inh -8%.
